In the library only some 2.6% were active in any assay of this set; here they are far more common.
Cruzain inh noDet: qHTS Assay for Promiscuous and Specific Inhibitors of Cruzain (without detergent); Cruzipain (Trypanosoma cruzi), P25779; purified cruzain, Z-FR-AMC fluorescence, no detergent; Potency, µM, for the others: max response, negative = inhibition, actives largely listed as inhibitors; 2.3% of 200,000 active; AID 1476, 2009;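 also: plate controls were enzyme without inhibitor for no effect and buffer without enzyme for full effect; nearly all actives have a fitted effect of over 40% in size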
Target sequence (P25779 123-467 limits assumed): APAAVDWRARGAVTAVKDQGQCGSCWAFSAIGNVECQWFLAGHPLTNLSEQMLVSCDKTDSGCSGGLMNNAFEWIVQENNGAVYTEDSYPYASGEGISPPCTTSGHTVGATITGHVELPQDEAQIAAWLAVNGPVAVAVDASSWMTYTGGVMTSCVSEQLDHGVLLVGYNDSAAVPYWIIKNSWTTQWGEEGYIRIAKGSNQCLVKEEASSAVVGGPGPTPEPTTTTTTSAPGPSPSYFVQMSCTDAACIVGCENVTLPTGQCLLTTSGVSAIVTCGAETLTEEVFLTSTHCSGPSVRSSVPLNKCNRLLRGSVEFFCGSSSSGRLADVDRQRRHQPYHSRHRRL
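Purified cruzain at 1.5 nM, pre-incubated 15 min with compound at room temperature in 100 mM sodium acetate pH 5.5, 5 mM DTT, 0.00005% Triton X-100. Reaction started with 2 uM Z-FR-AMC; AMC fluorescence increase over 60 s gives rate.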
Cruzain Triton: qHTS Assay for Promiscuous and Specific Inhibitors of Cruzain (with detergent). Cruzipain (Trypanosoma cruzi), P25779. purified cruzain, Z-FR-AMC fluorescence, 0.01% Triton. Potency, µM, for inactives: max response, negative = inhibition, usual class: inhibitors. 0.43% of 200,000 active;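 also: plate controls were neutral wells for no effect and buffer without enzyme for full effect; nearly all actives have a fitted effect of over 40% in size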
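Detergent-containing arm of a paired screen for aggregation-based inhibition: 0.01% Triton X-100 present. Cruzain at 1.5 nM cleaved 2 uM Z-FR-AMC at pH 5.5 with 5 mM DTT; AMC fluorescence gain over 60 s measured activity.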
* = called active by the depositor; ? = inconclusive. Calls follow the shape of the dose curve; as a rule, active = well fitted curve in the direction sought with a large enough effect; inconclusive = small, poorly fitted or top-dose-only effect, or another doubt; inactive = no such curve, though single readings can be large; an effect the other way counts as inactive or inconclusive. Potency is read from the fitted curve at half-maximal effect.

SMILES	Cruzain inh noDet	Cruzain Triton
COc1ncc2nc(-c3cc(F)cc(F)c3)c(=O)n(-c3ccccc3)c2n1	-14%	0%
O=C(NNC(=O)c1cc2cc3ccccc3nc2s1)c1cccc(C(F)(F)F)c1	25µM*	-10%
Cn1ncc2c(NCc3cccc(Cl)c3)ncnc21	-3%	6%
Cc1ccc(NC(=O)Cn2nnc(C(=O)NCc3ccc4c(c3)OCO4)c2N)cc1Cl	-24%	-1%
CCOc1ccc2c(c1)sc(N)[n+]2Cc1cc(C)cc2cccnc12	1%	-10%
Cc1noc(C)c1C(=O)N1CCC2(CC1)CN(c1ncccn1)C2	2%	-2%
COc1ccc(C(=O)COC(=O)c2cc(-c3cccs3)nc3ccccc23)cc1	20µM*	-4%
OC[C@@H]1[C@@H](c2ccc(F)cc2)C(c2ccc(F)cc2)=NN1c1ccccc1	20µM*	-3%
CCCC(=O)Nc1sc(C)c(-c2ccc(OC)cc2)c1C#N	6.3µM*	3%
COC(=O)c1cccc(Cn2c(Cl)c(/C=N/Nc3ccccc3C)sc2=O)c1	13µM*	-9%
O=C(/C=C\Nc1cccc(F)c1)c1ccc2c(c1)OCO2	25µM*	2%
COc1cccc(OCc2nc3c4cnn(-c5ccccc5)c4ncn3n2)c1	25µM*	8%
Cc1ccccc1C(=O)Nc1nc(-c2ccc(Br)cc2)ns1	20%	-4%
Cc1ccc(NC(=O)C(Cc2ccccc2)NS(=O)(=O)c2ccc3c(c2)c(=O)n(C)c(=O)n3C)cc1 (configuration not stated)	6%	0%
CCN1CCN(Cc2c(O)ccc3c(=O)c(Oc4ccccc4Cl)c(C(F)(F)F)oc23)CC1	12%	-2%
COc1ccccc1CN1CC[C@@]2(CCCN(S(=O)(=O)c3ccccc3)C2)C1	5%	1%
CC1=CC(=O)[C@@H]2C[C@H]1C2(C)C	-5%	-2%
COc1ccccc1[C@@H]1C(c2ccc(F)cc2)=NN(c2ccc(Br)cc2)[C@H]1C(=O)N1CCOC1=O	25µM*	1%
Cc1ccc2nc(-c3ccc(S(=O)(=O)N4CCOCC4)cc3)cn2c1	-3%	-2%
CCOC(=O)c1ccc(NC(=O)c2ccc3c(c2)NC(=O)c2ccccc2S3)cc1	6%	-1%
COc1ccccc1NC(=O)c1sc2ncn(Cc3cccc4ccccc34)c(=O)c2c1C	7.9µM*	13%
Cc1c(NC(=O)Nc2ccccc2C(F)(F)F)sc2nc3n(c(=O)c12)CCC(C)CC3 (configuration not stated)	-13%	-1%
Cc1ccc(C)c(NC(=O)C(Cc2ccccc2)n2cccc2)c1 (configuration not stated)	4%	-8%
O=C(Nc1ccc(Cl)cc1)[C@@H]1[C@@H]2C(=O)N(c3ccc(Cl)cc3Cl)C(=O)[C@@H]2[C@H]2C=CC=NN21	16µM*	-5%
CCOC(=O)c1c(NC(=O)c2ccccc2OCC)sc2c1CCC(CC)C2 (configuration not stated)	2%	-1%
SMILES	Cruzain inh noDet	Cruzain Triton
CCC(Sc1nc2ncccc2o1)C(=O)Nc1cccc(C)c1 (configuration not stated)	-4%	-3%
Cc1cc(C)cc(NC(=O)CCS(=O)(=O)c2ccc3c(c2)oc(=O)n3C)c1	-8%	-2%
Cc1ccc2nc(NC(=O)c3cccs3)sc2c1	-8%	0%
CCOc1cc(CNCCSc2nnnn2-c2ccccc2)cc(Cl)c1OC	16%	1%
CN(C)c1ncc2nc(-c3cccc(C#N)c3)c(=O)n(CCC#N)c2n1	8%	2%
O=C(c1cc(C(F)(F)F)cc(C(F)(F)F)c1)N1CCC[C@@]2(CCN(Cc3nccs3)C2)C1	6%	-2%
CC(C)(C)c1cc2c(O)c(c1)Cc1cc(C(C)(C)C)cc(c1O)Cc1cc(C(C)(C)C)cc(c1O)Cc1cc(C(C)(C)C)cc(c1O)Cc1cc(C(C)(C)C)cc(c1O)Cc1cc(C(C)(C)C)cc(c1O)Cc1cc(C(C)(C)C)cc(c1O)Cc1cc(C(C)(C)C)cc(c1O)C2	2%	-1%
COc1ccc(CCn2c3c(c(=O)[nH]c2=O)C(NC(=O)c2ccccc2OC)(C(F)(F)F)C(=O)N3)cc1OC (configuration not stated)	-1%	-1%
CCOC(=O)COc1nc(N(C)C)nc(N(C)C)n1	4%	12%
O=C1C(=O)N(C2CCN(C(=O)c3ccc(F)cc3)CC2)CCN1Cc1ccc(F)cc1	-9%	0%
CCOC(=O)C1(C)C=C(Nc2ccc(OC)cc2)C(=O)N1c1ccc(OC)cc1 (configuration not stated)	16µM*	6%
Cc1ccc(/C=C/C(=O)OCC(=O)Nc2ccccc2Sc2ccccc2)cc1	13µM*	-6%
COc1ccc(OC)c(NC(=O)c2cnc(Nc3ccc(C)c(Cl)c3)c3ccccc23)c1	6.3µM*	-4%
COc1ccc(Cl)cc1Nc1nc(-c2sc(NC(=O)c3ccco3)nc2C)cs1	16µM*	-1%
COc1ccc2c(c1)NC(c1ccc(F)cc1)=NC(c1ccc(F)cc1)=N2	?	-3%
COC(=O)c1c(NC(=O)COc2ccc(Cl)cc2)sc(C)c1C	-4%	-3%
COc1ccc2cc(C(C)CO)ccc2c1 (configuration not stated)	3%	-1%
CCOc1ccc(C2SCC(=O)N2c2c(C)n(C)n(-c3ccccc3)c2=O)cc1 (configuration not stated)	-7%	1%
S[C@@H]1CCCN(Cc2ccccc2)C1	-3%	-4%
N#Cc1ccccc1NC(=O)C(=O)NCC(c1cccnc1)N1CCc2ccccc21 (configuration not stated)	0%	-1%
Cc1cccc2cc(COC(=O)C3CCCCC3)c(=O)[nH]c12	-6%	2%
O=C(CCN1CCCCC1)c1csc2ccccc12	2.5µM*	-23%
CCOC(=O)c1ccc(N2C(=O)c3[nH]nc(-c4ccc(C)cc4)c3C2c2ccc(O)cc2)cc1 (configuration not stated)	?	-5%
C[C@@H](C(=O)Nc1ccc2ccccc2c1)[C@H]1C[C@]1(C)[C@H](NC(=O)Oc1ccc(F)cc1)c1ccccc1	16µM*	1%
CCSc1nc2c([nH]c3ccccc32)c(=O)n1-c1cccc(OC)c1	3%	-8%
SMILES	Cruzain inh noDet	Cruzain Triton
Cc1ccc(-c2csc(NC(=O)CCCc3cccs3)n2)cc1	7.9µM*	0%
Nc1nc(NCc2ccccc2)nc(Nc2ccc(F)cc2)c1[N+](=O)[O-]	7.9µM*	-4%
CC(C)c1ccc(NC(=O)Cn2c(=O)n(CC3CCC(C(=O)NCCc4ccccc4)CC3)c(=O)c3ccccc32)cc1 (configuration not stated)	-23%	-1%
CC1Cc2cc(S(=O)(=O)NCc3ccc(F)cc3)ccc2N1C(=O)C1CCC1 (configuration not stated)	-5%	3%
COc1cc(/C=N/Nc2ccc(Cl)cc2)ccc1OC(=O)c1cccs1	7.9µM*	-3%
CC(=O)Nc1nonc1-c1nnc(SCc2ccccc2F)n1C	-9%	-1%
COc1ccc(NC(=O)CSC2=Nc3ccccc3C3=NC(CC(=O)NCc4ccco4)C(=O)N23)cc1 (configuration not stated)	1%	1%
Cc1ccc(-c2nnc3ccccc3c2C(=O)Nc2ccc(F)cc2)cc1	-10%	-1%
Cc1sc2nc(SCc3nc4ccccc4[nH]3)n(Cc3ccco3)c(=O)c2c1C	32µM*	-2%
CCOC(=O)c1c(NC(=O)C2c3ccccc3Oc3ccccc32)sc(C(C)=O)c1C	?	-1%
Cc1cccc(N=C2NN=C(c3c(C)[nH]c4ccccc34)CS2)c1	?	-4%
Cc1ccc(C2=NNC(c3ccc(Cl)cc3)=Nc3ccccc32)o1	13µM*	-6%
O=c1ccsn1Cc1ccccc1	13µM*	?
CCc1ccc(CNC(=O)c2c(C)oc3ncn(CC(C)C)c(=O)c23)cc1	6%	-4%
CCOC(=O)c1cc2c(=O)n3ccccc3nc2n(CCCOC)c1=NC(C)=O	?	32µM*
